Measured values published in PubChem BioAssay (NCI).
About 79,000 compounds went through this panel and 15% of them were active in at least one assay; those are over-represented in the sample as a whole. Activity calls are given as the source filed them. Rule as the data show it: active = growth inhibition above about 70%; inactive = the rest.

Legend:
[1] = NCI Yeast Anticancer Drug Screen. Data for the wt1 strain (AID 149);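 also: 0% = growth of vehicle-treated wt1 cultures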; conditions: S. cerevisiae wt1 strain (SPY 50644) growth inhibition, stronger effect = higher value
Summary of the method: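 Vehicle-normalised growth inhibition; strain wt1; compound exposure.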

[2] = NCI Yeast Anticancer Drug Screen. Data for the rad50EPP+ strain (AID 151);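 also: 0% = growth of vehicle-treated control cultures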; conditions: S. cerevisiae rad50 mutant strain, stronger effect = higher value
Summary of the method: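 Vehicle-normalised growth inhibition; rad50EPP+ yeast strain, altered in DNA damage repair, compound-treated.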

[3] = NCI Yeast Anticancer Drug Screen. Data for the mgt1 strain (AID 153); conditions: S. cerevisiae mgt1 mutant growth inhibition, stronger effect = higher value
Summary of the method: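 Vehicle-normalized growth inhibition is determined in mgt1 yeast, a strain selected for a defined alteration in DNA repair or cell cycle control.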

[4] = NCI Yeast Anticancer Drug Screen. Data for the rad50 strain (AID 155);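 also: 0% = growth of vehicle-only cultures of the same strain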; conditions: S. cerevisiae rad50 strain growth inhibition, stronger effect = higher value
Summary of the method: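 A DNA repair-deficient yeast mutant serves as the test organism; compound-induced growth inhibition is calculated against vehicle-treated cells.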

[5] = NCI Yeast Anticancer Drug Screen. Data for the mec2-1 strain (AID 157); conditions: S. cerevisiae mec2-1 strain, stronger effect = higher value
Summary of the method: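 Mutant yeast (mec2-1) grown with compound; growth inhibition relative to vehicle control reported.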

[6] = NCI Yeast Anticancer Drug Screen. Data for the rad14 strain (AID 159);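 also: 0% = growth of vehicle-treated control cultures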; conditions: S. cerevisiae rad14 strain growth inhibition, stronger effect = higher value
Summary of the method: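 Vehicle-treated cultures served as the baseline for growth inhibition of a DNA repair-mutant yeast strain exposed to each compound.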

[7] = NCI Yeast Anticancer Drug Screen. Data for the sgs1 mgt1 strain (AID 161);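 also: 0% = growth of cultures given vehicle only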; conditions: S. cerevisiae sgs1 mgt1 strain, stronger effect = higher value
Summary of the method: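 Percent growth inhibition was derived by comparing compound-exposed mutant yeast with vehicle-exposed cultures. The strain carries alterations in DNA damage repair.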

[8] = NCI Yeast Anticancer Drug Screen. Data for the CLN2oe strain (AID 163);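 also: 0% = growth of vehicle-only control cultures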; conditions: S. cerevisiae CLN2oe strain, stronger effect = higher value
Summary of the method: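 Compounds are applied to yeast harbouring a defined cell-cycle control change; reduced growth compared with vehicle-treated controls gives the value.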

[9] = NCI Yeast Anticancer Drug Screen. Data for the cln2 rad14 strain (AID 165);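 also: 0% = growth equal to vehicle treated cultures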; conditions: S. cerevisiae cln2 rad14 strain, stronger effect = higher value
Summary of the method: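 Readout is yeast growth inhibition versus vehicle-treated controls, using a strain with cln2 and rad14 alterations exposed to compound.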

[10] = NCI Yeast Anticancer Drug Screen. Data for the bub3 strain (AID 167); conditions: S. cerevisiae bub3 mutant strain, stronger effect = higher value
Summary of the method: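 Inhibition values come from growth of compound-treated mutant yeast normalised to vehicle-treated controls.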

[11] = NCI Yeast Anticancer Drug Screen. Data for the wt2 strain (AID 169);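 also: 0% = growth of vehicle-treated yeast cultures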; conditions: S. cerevisiae wt2 strain growth inhibition, stronger effect = higher value
Summary of the method: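 Against vehicle-treated controls, the growth of yeast exposed to each compound was compared, and the inhibition was recorded.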

[12] = NCI Yeast Anticancer Drug Screen. Data for the mlh1 strain (AID 171);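 also: 0% = growth of vehicle-treated control cultures of the same strain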; conditions: S. cerevisiae mlh1 strain growth inhibition, stronger effect = higher value
Summary of the method: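 Measured: yeast growth. Reference: vehicle-treated controls. Organism: strain with a defined alteration affecting DNA damage repair or cell cycle control, treated with compound.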

[13] = NCI Yeast Anticancer Drug Screen. Data for the sgs1 strain (AID 173);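 also: 0% = growth of vehicle-only control cultures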; conditions: S. cerevisiae sgs1 mutant, stronger effect = higher value
Summary of the method: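 Each compound was added to cultures of the altered yeast strain. Growth was recorded, and inhibition was derived by comparison with vehicle controls.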

[14] = NCI Yeast Anticancer Drug Screen. Data for the mlh1 rad18 strain (AID 175); conditions: S. cerevisiae mlh1 rad18 strain growth inhibition, stronger effect = higher value
Summary of the method: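 Genetically defined yeast (DNA repair-deficient) exposed to compounds; growth inhibition determined relative to vehicle.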

[15] = NCI Yeast Anticancer Drug Screen. Data for the rad18 strain (AID 177); conditions: S. cerevisiae rad18 mutant growth inhibition, stronger effect = higher value
Summary of the method: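 Vehicle-treated cultures served as the baseline for scoring compound-induced growth inhibition in DNA-repair-mutant yeast.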

[16] = at 5.0 µM (retest, dose inferred, filed as 0.5)
[17] = at 50.0 µM (retest, dose inferred, filed as 5.0)

Measured: growth inhibition

Nc1ccc2cc(Br)ccc2c1Br
active: [5]; at 50.0 µM 90.2% | [10]; at 50.0 µM 88.5% | [14]; at 50.0 µM 91.2%
inactive: [1]; at 1.2 µM -2% | [1]; at 3.7 µM -3% | [1]; at 11.0 µM -3% | [1]; at 33.0 µM -5% | [1]; at 100.0 µM -1% | [2]; at 1.2 µM 1% | [2]; at 3.7 µM 7% | [2]; at 11.0 µM 23% | [2]; at 33.0 µM 19% | [2]; at 100.0 µM 49% | [3]; at 1.2 µM -4% | [3]; at 3.7 µM -1% | [3]; at 11.0 µM -1% | [3]; at 33.0 µM -1% | [3]; at 100.0 µM 4% | [4]; at 1.2 µM -2% | [4]; at 3.7 µM 1% | [4]; [16] 13% | [4]; at 11.0 µM 8% | [4]; at 33.0 µM 2% | [4]; [17] 27% | [4]; at 50.0 µM 4.6% | [4]; at 100.0 µM 26% | [5]; at 1.2 µM 0% | [5]; at 3.7 µM -1% | [5]; [16] -5% | [5]; at 11.0 µM -2% | [5]; at 33.0 µM -2% | [5]; [17] 1% | [5]; at 100.0 µM 1% | [6]; at 1.2 µM -6% | [6]; at 3.7 µM 0% | [6]; at 11.0 µM 7% | [6]; at 33.0 µM 5% | [6]; at 100.0 µM 26% | [7]; [16] 15% | [7]; [17] 14% | [7]; at 50.0 µM 18% | [8]; at 1.2 µM -2% | [8]; at 3.7 µM -2% | [8]; at 11.0 µM -3% | [8]; at 33.0 µM -5% | [8]; at 100.0 µM 2% | [9]; [16] 3% | [9]; [17] 9% | [9]; at 50.0 µM -23% | [10]; at 1.2 µM 3% | [10]; at 3.7 µM 3% | [10]; [16] 22% | [10]; at 11.0 µM 1% | [10]; at 33.0 µM 4% | [10]; [17] 47% | [10]; at 100.0 µM 6% | [11]; at 1.2 µM -1% | [11]; at 3.7 µM -8% | [11]; at 11.0 µM -5% | [11]; at 33.0 µM -6% | [11]; at 100.0 µM 28% | [12]; at 1.2 µM -2% | [12]; at 3.7 µM 1% | [12]; at 11.0 µM 3% | [12]; at 33.0 µM 1% | [12]; at 100.0 µM 20% | [13]; at 1.2 µM -24% | [13]; at 3.7 µM -22% | [13]; at 11.0 µM -17% | [13]; at 33.0 µM -9% | [13]; at 100.0 µM 30% | [14]; [16] 28% | [14]; [17] 57% | [15]; at 1.2 µM -4% | [15]; at 3.7 µM -1% | [15]; at 11.0 µM 7% | [15]; at 33.0 µM -3% | [15]; at 100.0 µM 20%

CC1=CC(=O)C=CC1=Nc1cc(Cl)c(O)c(Cl)c1
inactive: [1]; at 1.2 µM -30% | [1]; at 3.7 µM -24% | [1]; at 11.0 µM -12% | [1]; at 33.0 µM 52% | [2]; at 1.2 µM -31% | [2]; at 3.7 µM -15% | [2]; at 11.0 µM -16% | [2]; at 33.0 µM 27% | [3]; at 1.2 µM -4% | [3]; at 3.7 µM 4% | [3]; at 11.0 µM 9% | [3]; at 33.0 µM 40% | [4]; at 1.2 µM -2% | [4]; at 3.7 µM 8% | [4]; [16] 55% | [4]; at 11.0 µM 8% | [4]; at 33.0 µM 62% | [4]; [17] 53% | [5]; at 1.2 µM -21% | [5]; at 3.7 µM -16% | [5]; [16] 63% | [5]; at 11.0 µM -4% | [5]; at 33.0 µM 55% | [5]; [17] 48% | [6]; at 1.2 µM -43% | [6]; at 3.7 µM -31% | [6]; at 11.0 µM -30% | [6]; at 33.0 µM 38% | [7]; [16] -4% | [8]; at 1.2 µM -2% | [8]; at 3.7 µM -9% | [8]; at 11.0 µM 22% | [8]; at 33.0 µM 45% | [9]; [16] 48% | [10]; at 1.2 µM 7% | [10]; at 3.7 µM 11% | [10]; [16] 45% | [10]; at 11.0 µM 8% | [10]; at 33.0 µM 49% | [11]; at 1.2 µM -31% | [11]; at 3.7 µM -20% | [11]; at 11.0 µM -14% | [11]; at 33.0 µM 30% | [12]; at 1.2 µM -51% | [12]; at 3.7 µM -24% | [12]; at 11.0 µM -21% | [12]; at 33.0 µM 10% | [13]; at 1.2 µM -50% | [13]; at 3.7 µM -42% | [13]; at 11.0 µM -17% | [13]; at 33.0 µM 43% | [14]; [16] 40% | [14]; [17] 48%
active: [1]; at 100.0 µM 93% | [2]; at 100.0 µM 70% | [3]; at 100.0 µM 94% | [4]; at 50.0 µM 81.4% | [4]; at 100.0 µM 91% | [5]; at 50.0 µM 79.3% | [5]; at 100.0 µM 93% | [6]; at 100.0 µM 89% | [7]; [17] 93% | [7]; at 50.0 µM 83.7% | [8]; at 100.0 µM 90% | [9]; [17] 94% | [9]; at 50.0 µM 77.2% | [10]; [17] 91% | [10]; at 50.0 µM 83% | [10]; at 100.0 µM 92% | [11]; at 100.0 µM 94% | [12]; at 100.0 µM 91% | [13]; at 100.0 µM 89% | [14]; at 50.0 µM 82%
